We go through 95 molecules from PubChem BioAssay AID1822 (The Scripps Research Institute Molecular Screening Center, 2009).

Each structure is given as a SMILES string. Out of some 290,000 compounds screened, about 3,500 (1.2%) were called active.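 Rule for the calls: active = inhibition above the campaign mean inhibition over all tested compounds plus 3 SD (cut at about 28% in these data); inactive = the rest.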 For the sample, actives were picked, then their nearest neighbours and some compounds at random.

The test system of the experiment is M18 aspartyl aminopeptidase (Plasmodium falciparum 3D7). Nature of the experiment: inhibition of P. falciparum M18 aminopeptidase – biochemical, QFRET, recombinant enzyme, primary screen (AID 1822).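 Note: 0% = plate median of test compound wells and 100% = 2 mM ZnCl2.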 Conditions: recombinant PfM18AAP, H-Glu-NHMec fluorogenic cleavage; at 7.35 µM; active compounds read high.
A word on the inhibition: it is the relative decrease from the control value, in per cent. `NC(=O)c1c(NC(=O)CSc2nc(N)cc(=O)[nH]2)sc2c1CCCC2`: the inhibition is 8.38% (inactive).

On to `Clc1ccc(N/N=C/c2cccs2)nn1`, for which the inhibition is 31.6% (active).

Turning to `CC1CCN(C(=O)c2ccc3c(c2)NC(=O)CN3)CC1`, the inhibition was 31.9% (active).

`C=CCc1c(C)nc2cc(-c3ccccc3)[nH]n2c1=O`: the inhibition was -0.1% (inactive).

In the case of `NC(=O)C1CCCN(CC(=O)N2CCN(c3ccccc3)CC2)C1` (stereo not given), the inhibition is 0.08% (inactive).

Consider `Cc1ccc(CNC(=O)c2c(-c3ccccc3)noc2C)cc1`, for which the inhibition was 12.7% (inactive).

`CCOC(=O)N1CCN(Cc2nc3cc(NC(=O)CC)ccc3n2CC)CC1`: the inhibition was -7.14% (inactive).

`O=C(CN1CCN(c2ccc(F)cc2)CC1)Nc1ccccc1`: the inhibition is -7.36% (inactive).

In the case of `O=C(OCc1ccc([N+](=O)[O-])cc1)C1CC(=O)N(Cc2ccccc2Cl)C1` (stereo not given), the inhibition was -11.3% (inactive).

On to `COCCNC(=O)C1CCN(C(=O)C2CC(=O)N(c3ccc(C)cc3)C2)CC1` (stereo not given), for which the inhibition was -4.37% (inactive).

Turning to `CCS(=O)(=O)c1cc([N+](=O)[O-])c(Sc2ccccc2N)s1`, the inhibition was 38.9% (active).

Regarding `COc1ccc(C(=O)O/N=C(\N)c2ccccn2)cc1[N+](=O)[O-]`, the inhibition was -11.1% (inactive).

Regarding `Cc1ccc(Cn2c(SCC(=O)N/N=C/c3ccccc3OCC(=O)O)nc3ccccc32)cc1`, the inhibition was 5.43% (inactive).

Turning to `Cn1cncc1COC(=O)c1ccc(Cl)cc1`, the inhibition is -13.9% (inactive).

In the case of `COc1ccc(CCOC(=O)CNC(=O)c2ccc(Cl)cc2Cl)cc1`, the inhibition is 2.28% (inactive).

Take `CCOc1ccccc1N1C(=O)CC(Sc2nccc(C)n2)C1=O` (stereo not given): the inhibition is -4.13% (inactive).

As for `CCOc1ccc(C(=O)CCN2CCOCC2)cc1`, the inhibition was -12.6% (inactive).

Turning to `Oc1ccc(C2Nc3cccc4cccc(c34)N2)cc1`, the inhibition was 31.7% (active).

For the molecule `Cc1ccc(CNC(=O)[C@@H](NC(=O)Cc2ccccc2)C(C)C)cc1`, the inhibition was 5.66% (inactive).

Consider `Cc1ccc(C)c(NC(=S)NNC(=S)Nc2ccc(C(C)C)cc2)c1`, for which the inhibition is 3.44% (inactive).

In the case of `OCCN1CCN(C(=S)c2ccc(-c3ccccc3)cc2)CC1`, the inhibition is 50% (active).

As to `CCC(C)[C@H](NC(=O)N1CCn2c1nc1ccccc12)C(=O)NCc1ccc(OC)cc1` (stereo not given in full), the inhibition was 9.53% (inactive).

For `OCCn1c(-c2ccccc2)csc1=Nc1ccccc1`, the inhibition is 44.3% (active).

Regarding `CCN1/C(=C/C(=S)Nc2ccccc2)Sc2ccccc21`, the inhibition was 46.3% (active).

As for `O=C(NC1Cc2ccccc2C1)c1cc(COc2cccc(C(F)(F)F)c2)on1`, the inhibition is 0.88% (inactive).

In the case of `O=c1[nH]n(-c2ccc([N+](=O)[O-])cc2)c(=O)c2ccccc12`, the inhibition is 34.9% (active).

`COC(=O)c1c(NC(=O)CCCC(=O)O)sc2c1CCCCC2`: the inhibition was 29.6% (active).

As to `CCOc1ccc(-n2c(O)c(/C=N/Nc3nc(C)cc(C)n3)c3ccccc3c2=O)cc1`, the inhibition is 26.7% (inactive).

`COc1ccc2c(c1)C(C)=CC(C)(C)N2C(=O)Nc1ccccc1`: the inhibition is 34.2% (active).

`CN1CCN(CCCCOc2ccccc2-c2ccccc2)CC1`: the inhibition is 2.29% (inactive).

As to `CC(C)CCN(C(=O)c1csnn1)C(C(=O)NC1CCCC1)c1ccccc1` (stereo not given), the inhibition was 5.8% (inactive).

Take `CCN(CC)c1ccc(C(=O)NNC(=O)CCc2nc3ccccc3c(=O)[nH]2)cc1`: the inhibition was -7.26% (inactive).

Turning to `COc1ccc2nc(Nc3nc(-c4ccncc4)cs3)sc2c1`, the inhibition was -1.76% (inactive).

With `O=C(CSc1ccc(/C=N/NC(=O)c2cccc(F)c2)o1)Nc1ccccc1`, the inhibition was 6.13% (inactive).

As to `O=[N+]([O-])c1ccc(N2CCN(c3ccc(O)cc3)CC2)c(Cl)c1`, the inhibition was 36% (active).

In the case of `CCOC(=O)CSc1nnc(NC(=O)C2CC(=O)N(c3ccc(F)cc3)C2)s1` (stereo not given), the inhibition is -0.3% (inactive).

Consider `O=C(CN1C(=O)c2cccnc2Oc2ccc(Cl)cc21)Nc1ccc(F)cc1`, for which the inhibition is -4.17% (inactive).

Turning to `CC(C)(C)C(=O)OCc1nc(-c2ccc(O)c(O)c2)cs1`, the inhibition is 58.2% (active).

With `CC(=O)N1c2ccc(S(=O)(=O)NCCC(=O)N(C)C3CCCCC3)cc2CC1C` (stereo not given), the inhibition was 0.68% (inactive).

For the molecule `N#Cc1cccc(CN2CCC(=O)N([C@H](CO)c3ccccc3)CC2)c1`, the inhibition was -11.8% (inactive).

As to `Cc1ccc2c(c1)N(CC(=O)N1CCOCC1)C(=O)CO2`, the inhibition is -1.57% (inactive).

For `CC(=O)c1ccc(N2CCN(CC(O)c3ccccc3)CC2)cc1` (stereo not given), the inhibition was -0.23% (inactive).

On to `Cc1ccc(OCC(=O)Nc2nnc(-c3ccco3)s2)cc1`, for which the inhibition was -1.67% (inactive).

For `O=c1oc2ccccc2cc1-c1cn(-c2ccccc2)c(=S)[nH]1`, the inhibition is 11.4% (inactive).

As to `O=C(CSC(=S)N1CCOCC1)c1ccccc1`, the inhibition is 4.44% (inactive).

With `CCc1ccc(Nc2nnc(SCC(=O)c3ccc4c(c3)NC(=O)CO4)s2)cc1`, the inhibition is 3.56% (inactive).

Regarding `Nn1cnnc1N/N=C/c1cc([N+](=O)[O-])c(Cl)cc1Cl`, the inhibition is 30% (active).

As for `COc1ccc(C(CNC(=O)COc2ccc([N+](=O)[O-])cc2)N2CCCCC2)cc1` (stereo not given), the inhibition was -7.22% (inactive).

For the molecule `CC(C)c1ccc(NC(=S)NC2CC3C=CC2C3)cc1` (stereo not given), the inhibition was -6.48% (inactive).

Take `O=C1CSC(=S)N1c1ccc(O)cc1`: the inhibition is 8.71% (inactive).

As for `CC1C/C(=N/NC(=O)c2cccs2)CC(C)(C)C1` (stereo not given), the inhibition was -19.4% (inactive).

As for `CCSc1nc2sc3c(c2c(=O)[nH]1)CC(C)(C)OC3`, the inhibition was -5.01% (inactive).

In the case of `O=C(CN1CCN(c2cccc(Cl)c2)CC1)Nc1ccc(S(=O)(=O)N2CCOCC2)cc1`, the inhibition is -3.74% (inactive).

With `Clc1ccc(Cc2nn3c(-c4ccncc4)nnc3s2)cc1`, the inhibition is 8.22% (inactive).

Turning to `COc1ccc2c(CC(=O)N3CCc4cc(OC)c(OC)cc4C3)coc2c1`, the inhibition is 3.64% (inactive).

In the case of `COc1ccc(CCNC(=O)c2ccc(CS(=O)(=O)c3ccc(Br)cc3)o2)cc1OC`, the inhibition was -0.17% (inactive).

As for `COC(=O)/C=C\C(=O)Nc1cccc([N+](=O)[O-])c1`, the inhibition is -7.77% (inactive).

Turning to `O=C(Nn1cnc2ccccc2c1=O)c1ccc([N+](=O)[O-])cc1Cl`, the inhibition is -1.63% (inactive).

On to `Cc1cccn2c(=O)c3cc(C(=O)NCC4CCCO4)c(=N)n(Cc4ccc(F)cc4)c3nc12` (stereo not given), for which the inhibition is 5.3% (inactive).

Turning to `COc1cccc(OCC(=O)NNC(=O)c2cnccn2)c1`, the inhibition was 0.44% (inactive).

With `CCCc1cc(=O)oc2c(C)c(OCC(=O)N3CCC(C(=O)O)CC3)ccc12`, the inhibition is 5.91% (inactive).

On to `COc1ccc(NC(=O)ON=C2c3ccccc3-c3ccccc32)cc1`, for which the inhibition was -2.03% (inactive).

Turning to `COc1ccccc1/C=N\Nc1cc(C)nc(-n2nc(C)cc2C)n1`, the inhibition was 4.17% (inactive).

`O=C(CSC1=NCCS1)Nc1nc(-c2ccccc2)cs1`: the inhibition was 4.17% (inactive).

In the case of `COc1cc(N2C(=O)CSC2=S)cc(OC)c1OC`, the inhibition is 6.36% (inactive).

For `Cc1nn(CC(=O)NC2CCCCC2)c(=O)c2cccn12`, the inhibition was -6.41% (inactive).

On to `COc1ccc(OC)c(/C(C)=N\NC(=O)c2cc3cc(Cl)ccc3n2C)c1`, for which the inhibition was 3.86% (inactive).

As to `CC(=O)c1c(-c2ccccc2)c2ccccc2[nH]c1=O`, the inhibition is -2.54% (inactive).

As for `CCC(CC)c1nnc(NC(=O)C2CCN(C(=O)c3ccco3)CC2)s1`, the inhibition is 31.2% (active).

As to `Oc1ccc(/C=N/NC2=NCCCCC2)c(O)c1`, the inhibition is 40.1% (active).

For the molecule `COCCn1c(SCc2nnc(-c3ccc(OC)c(OC)c3)o2)nc2sc3c(c2c1=O)CCC3`, the inhibition was -13.2% (inactive).

As to `O=C(O)c1cccc2c1C(=O)N(C1CCCC1)C2`, the inhibition was -3.09% (inactive).

For the molecule `N#Cc1ccccc1-n1c(N)c(C(=O)N2CCCC2)sc1=S`, the inhibition was 29.2% (active).

`CCOc1ccc(CNC(=O)CCC(=O)N2CCSc3ccccc32)cc1`: the inhibition was 6.53% (inactive).

As for `COC(=O)NNC1=CC(=O)CC(C)(C)C1`, the inhibition is 9.27% (inactive).

In the case of `[2H]C(CCOS(N)(=O)=O)c1ccccc1` (stereo not given), the inhibition was -1.1% (inactive).

Regarding `COc1cc(SC)ccc1C(=O)N(Cc1ccccc1)c1ccccc1`, the inhibition is 0.45% (inactive).

Take `CC(C)(C)N(Cc1ccccc1)C(=O)c1ccncc1`: the inhibition was 2.34% (inactive).

On to `N#Cc1c(-c2ccccc2)nc(SCc2cccc(C(F)(F)F)c2)[nH]c1=O`, for which the inhibition is 0.63% (inactive).

Regarding `Cc1ccc(-c2ccc(/C=C(\C#N)C(N)=S)o2)c([N+](=O)[O-])c1`, the inhibition is 34% (active).

As to `CCOc1ccc(/C=N/NC(=O)CSc2ccccn2)cc1O`, the inhibition is -7.37% (inactive).

As to `CCOC(=O)/C(C#N)=C/c1ccc(N2CCCCC2)cc1`, the inhibition was 0.72% (inactive).

With `O=C(/C=C/Nc1ccccc1OC(F)(F)F)C(F)(F)F`, the inhibition is -3.52% (inactive).

As to `COc1ccc(C(=O)NC(C)Cn2nc(C)cc2C)cc1OC1CCN(C(C)=O)CC1` (stereo not given), the inhibition is 2.44% (inactive).

With `CCCCNC(=O)C1CCC(=O)N1CCc1ccccc1` (stereo not given), the inhibition is -7.08% (inactive).

With `CCOc1ccc(/C=N/Nc2nncc(-c3ccccc3)n2)cc1OC`, the inhibition was 8.38% (inactive).

As to `CCN(CC)c1ccc(NC(=O)CCc2nnc3ccc(N4CCCCC4)nn23)c(C)c1`, the inhibition was 34.1% (active).

With `S=C(c1ccc(-c2ccccc2)o1)N1CCCCC1`, the inhibition was 30.8% (active).

Regarding `COc1ccc(CCN(C)C(=O)C23CC4CC(CC(Cl)(C4)C2)C3)cc1OC`, the inhibition is -8.52% (inactive).

For the molecule `O=C(c1ccc[nH]c1=S)N1CCN(S(=O)(=O)c2ccc(Br)cc2Cl)CC1`, the inhibition was 29.6% (active).

Turning to `O=C(CC(n1cncn1)C(Cl)(Cl)Cl)c1ccc([N+](=O)[O-])cc1` (stereo not given), the inhibition was 55.3% (active).

In the case of `COc1ccc2c(c1)C(C)=CC(C)(C)N2C(=O)CNCc1ccc2c(c1)OCO2`, the inhibition is 12.3% (inactive).

On to `CCOc1ccc(S(=O)(=O)N2CCN=C2Cc2ccccc2)cc1C`, for which the inhibition is -0.06% (inactive).

On to `COc1ccccc1Cc1nc(-c2ccc(C)cc2)no1`, for which the inhibition was 0.56% (inactive).

`Cc1cc(NC(=O)CSc2nnc(-c3ccc(Cl)s3)o2)no1`: the inhibition was 21.4% (inactive).
